# Out of some 5,500 compounds screened, about 2,000 (36%) were called active. About 18% were inconclusive and are not listed. No stated cut-off is given here; in the data, active means normalized growth mostly below about 0.91 (no sharp cut-off); inconclusive means no clear call, values can overlap the other calls; inactive means mostly above about 0.92. This is one part of the list.
# Test: chemical genetic growth profiling, strain panel (AID 1159580);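 further: tested at 20 µM; growth read once vehicle control cultures reached saturation at 30 °C; 1 = growth at the plate median or of vehicle wells; lower values mean less growth of the strain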
# Conditions: growth OD
smiles,measurement,setting,value
CCCCOC(=O)c1ccc(N)cc1,normalized growth,"S. cerevisiae deletion strains, locus YJR075W, strain HOC1, active compounds read low",0.888 (inactive)
same,normalized growth,"S. cerevisiae deletion strains, locus YKL009W, strain mrt4, active compounds read low",0.946 (inactive)
same,normalized growth,"S. cerevisiae deletion strains, locus YKL068W, active compounds read low",0.962 (inactive)
same,normalized growth,"S. cerevisiae deletion strains, locus YKL085W, strain MDH1 (second series), active compounds read low",0.961 (inactive)
same,normalized growth,"S. cerevisiae deletion strains, locus YKL085W, strain MDH1, active compounds read low",0.961 (inactive)
same,normalized growth,"S. cerevisiae deletion strains, locus YKL160W, strain elf1, active compounds read low",0.875 (active)
same,normalized growth,"S. cerevisiae deletion strains, locus YKL190W, strain CNB1, active compounds read low",0.975 (inactive)
same,normalized growth,"S. cerevisiae deletion strains, locus YKR001C, strain vps1, active compounds read low",0.693 (active)
same,normalized growth,"S. cerevisiae deletion strains, locus YKR026C, strain gcn3, active compounds read low",0.91 (active)
same,normalized growth,"S. cerevisiae deletion strains, locus YKR091W, strain srl3, active compounds read low",0.907 (active)
same,normalized growth,"S. cerevisiae deletion strains, locus YLL001W, strain dnm1, active compounds read low",0.825 (active)
same,normalized growth,"S. cerevisiae deletion strains, locus YLL026W, active compounds read low",0.888 (active)
same,normalized growth,"S. cerevisiae deletion strains, locus YLL041C, strain sdh2, active compounds read low",0.899 (active)
same,normalized growth,"S. cerevisiae deletion strains, locus YLR027C, strain aat2, active compounds read low",0.878 (active)
same,normalized growth,"S. cerevisiae deletion strains, locus YLR039C, strain RIC1, active compounds read low",0.783 (inactive)
same,normalized growth,"S. cerevisiae deletion strains, locus YLR058C, strain SHM2, active compounds read low",0.979 (inactive)
same,normalized growth,"S. cerevisiae deletion strains, locus YLR102C, strain apc9, active compounds read low",0.955 (inactive)
same,normalized growth,"S. cerevisiae deletion strains, locus YLR113W, strain HOG1, active compounds read low",0.954 (inactive)
same,normalized growth,"S. cerevisiae deletion strains, locus YLR221C, strain rsa3, active compounds read low",0.841 (active)
same,normalized growth,"S. cerevisiae deletion strains, locus YLR258W, strain gsy2, active compounds read low",0.873 (active)
same,normalized growth,"S. cerevisiae deletion strains, locus YLR262C, strain YPT6 (second series), active compounds read low",0.433 (active)
same,normalized growth,"S. cerevisiae deletion strains, locus YLR262C, strain YPT6, active compounds read low",0.775 (inactive)
same,normalized growth,"S. cerevisiae deletion strains, locus YLR268W, strain sec22, active compounds read low",0.86 (active)
same,normalized growth,"S. cerevisiae deletion strains, locus YLR320W, strain mms22, active compounds read low",0.635 (active)
same,normalized growth,"S. cerevisiae deletion strains, locus YLR330W, strain CHS5, active compounds read low",0.947 (inactive)
same,normalized growth,"S. cerevisiae deletion strains, locus YLR342W, strain FKS1 (second series), active compounds read low",0.661 (active)
same,normalized growth,"S. cerevisiae deletion strains, locus YLR342W, strain FKS1, active compounds read low",0.605 (active)
same,normalized growth,"S. cerevisiae deletion strains, locus YLR357W, strain rsc2, active compounds read low",0.942 (inactive)
same,normalized growth,"S. cerevisiae deletion strains, locus YLR370C, strain arc18, active compounds read low",0.844 (active)
same,normalized growth,"S. cerevisiae deletion strains, locus YLR371W, strain rom2, active compounds read low",0.886 (active)
same,normalized growth,"S. cerevisiae deletion strains, locus YLR384C, strain iki3, active compounds read low",0.946 (inactive)
same,normalized growth,"S. cerevisiae deletion strains, locus YLR418C, strain cdc73, active compounds read low",0.765 (active)
same,normalized growth,"S. cerevisiae deletion strains, locus YML016C, strain PPZ1, active compounds read low",0.981 (inactive)
same,normalized growth,"S. cerevisiae deletion strains, locus YML032C, strain rad52, active compounds read low",0.905 (active)
same,normalized growth,"S. cerevisiae deletion strains, locus YML120C, strain ndi1, active compounds read low",0.897 (active)
same,normalized growth,"S. cerevisiae deletion strains, locus YML124C, strain tub3, active compounds read low",0.939 (inactive)
same,normalized growth,"S. cerevisiae deletion strains, locus YMR058W, strain fet3, active compounds read low",0.881 (active)
same,normalized growth,"S. cerevisiae deletion strains, locus YMR078C, strain ctf18, active compounds read low",0.933 (inactive)
same,normalized growth,"S. cerevisiae deletion strains, locus YMR125W, strain sto1, active compounds read low",0.871 (active)
same,normalized growth,"S. cerevisiae deletion strains, locus YMR129W, active compounds read low",0.922 (active)
same,normalized growth,"S. cerevisiae deletion strains, locus YMR205C, strain PFK2, active compounds read low",0.793 (active)
same,normalized growth,"S. cerevisiae deletion strains, locus YMR223W, strain ubp8, active compounds read low",0.902 (active)
same,normalized growth,"S. cerevisiae deletion strains, locus YMR231W, strain pep5, active compounds read low",0.931 (inactive)
same,normalized growth,"S. cerevisiae deletion strains, locus YMR263W, strain SAP30, active compounds read low",0.93 (inactive)
same,normalized growth,"S. cerevisiae deletion strains, locus YMR307W, strain GAS1, active compounds read low",0.319 (active)
same,normalized growth,"S. cerevisiae deletion strains, locus YNL067W, strain RPL9B, active compounds read low",0.907 (inactive)
same,normalized growth,"S. cerevisiae deletion strains, locus YNL071W, strain lat1, active compounds read low",0.653 (active)
same,normalized growth,"S. cerevisiae deletion strains, locus YNL128W, strain TEP1, active compounds read low",0.989 (inactive)
same,normalized growth,"S. cerevisiae deletion strains, locus YNL153C, strain GIM3, active compounds read low",0.939 (inactive)
same,normalized growth,"S. cerevisiae deletion strains, locus YNL183C, strain NPR1, active compounds read low",0.934 (inactive)
same,normalized growth,"S. cerevisiae deletion strains, locus YNL209W, strain ssb2, active compounds read low",0.927 (active)
same,normalized growth,"S. cerevisiae deletion strains, locus YNL233W, strain BNI4, active compounds read low",0.86 (active)
same,normalized growth,"S. cerevisiae deletion strains, locus YNL248C, strain rpa49, active compounds read low",0.904 (inactive)
same,normalized growth,"S. cerevisiae deletion strains, locus YNL250W, strain rad50, active compounds read low",0.934 (inactive)
same,normalized growth,"S. cerevisiae deletion strains, locus YNL271C, strain bni1, active compounds read low",0.938 (inactive)
same,normalized growth,"S. cerevisiae deletion strains, locus YNL298W, strain CLA4, active compounds read low",0.939 (inactive)
same,normalized growth,"S. cerevisiae deletion strains, locus YNL307C, strain MCK1, active compounds read low",0.868 (active)
same,normalized growth,"S. cerevisiae deletion strains, locus YNL322C, strain KRE1 (second series), active compounds read low",0.91 (inactive)
same,normalized growth,"S. cerevisiae deletion strains, locus YNL322C, strain KRE1, active compounds read low",0.987 (inactive)
same,normalized growth,"S. cerevisiae deletion strains, locus YNR049C, strain mso1, active compounds read low",0.905 (active)
same,normalized growth,"S. cerevisiae deletion strains, locus YNR052C, strain pop2, active compounds read low",0.949 (inactive)
same,normalized growth,"S. cerevisiae deletion strains, locus YOL006C, strain TOP1, active compounds read low",0.64 (inactive)
same,normalized growth,"S. cerevisiae deletion strains, locus YOL012C, strain htz1",0.742 (inactive)
same,normalized growth,"S. cerevisiae deletion strains, locus YOL147C, strain pex11, active compounds read low",0.937 (inactive)
same,normalized growth,"S. cerevisiae deletion strains, locus YOR001W, strain rrp6, active compounds read low",0.853 (active)
same,normalized growth,"S. cerevisiae deletion strains, locus YOR061W, strain CKA2, active compounds read low",0.986 (inactive)
same,normalized growth,"S. cerevisiae deletion strains, locus YOR069W, strain VPS5, active compounds read low",0.987 (inactive)
same,normalized growth,"S. cerevisiae deletion strains, locus YOR070C, strain gyp1, active compounds read low",0.9 (active)
same,normalized growth,"S. cerevisiae deletion strains, locus YOR080W, strain dia2, active compounds read low",0.95 (inactive)
same,normalized growth,"S. cerevisiae deletion strains, locus YOR083W, strain WHI5, active compounds read low",0.862 (active)
same,normalized growth,"S. cerevisiae deletion strains, locus YOR106W, strain vam3, active compounds read low",0.771 (active)
same,normalized growth,"S. cerevisiae deletion strains, locus YOR136W, strain idh2, active compounds read low",0.956 (inactive)
same,normalized growth,"S. cerevisiae deletion strains, locus YOR144C, strain elg1, active compounds read low",0.961 (inactive)
same,normalized growth,"S. cerevisiae deletion strains, locus YOR184W, strain ser1, active compounds read low",0.817 (active)
same,normalized growth,"S. cerevisiae deletion strains, locus YOR231W, strain MKK1, active compounds read low",0.987 (inactive)
same,normalized growth,"S. cerevisiae deletion strains, locus YOR265W, strain rbl2, active compounds read low",0.902 (active)
same,normalized growth,"S. cerevisiae deletion strains, locus YOR270C, strain vph1, active compounds read low",0.489 (active)
same,normalized growth,"S. cerevisiae deletion strains, locus YOR290C, strain snf2, active compounds read low",0.867 (inactive)
same,normalized growth,"S. cerevisiae deletion strains, locus YOR316C, strain cot1, active compounds read low",0.955 (inactive)
same,normalized growth,"S. cerevisiae deletion strains, locus YPL051W, strain arl3, active compounds read low",0.725 (active)
same,normalized growth,"S. cerevisiae deletion strains, locus YPL055C, strain LGE1, active compounds read low",0.889 (inactive)
same,normalized growth,"S. cerevisiae deletion strains, locus YPL078C, strain atp4, active compounds read low",0.795 (active)
same,normalized growth,"S. cerevisiae deletion strains, locus YPL106C, strain sse1, active compounds read low",0.792 (active)
same,normalized growth,"S. cerevisiae deletion strains, locus YPL240C, strain hsp82, active compounds read low",0.914 (active)
same,normalized growth,"S. cerevisiae deletion strains, locus YPL241C, strain CIN2, active compounds read low",0.98 (inactive)
same,normalized growth,"S. cerevisiae deletion strains, locus YPL256C, strain CLN2, active compounds read low",0.967 (inactive)
same,normalized growth,"S. cerevisiae deletion strains, locus YPR119W, strain clb2, active compounds read low",0.949 (inactive)
same,normalized growth,"S. cerevisiae deletion strains, locus YPR141C, strain kar3, active compounds read low",0.933 (inactive)
same,normalized growth,"S. cerevisiae deletion strains, locus YPR163C, strain tif3, active compounds read low",0.946 (inactive)
same,normalized growth,"S. cerevisiae deletion strains, locus YPR167C, strain met16, active compounds read low",0.96 (inactive)
same,normalized growth,"S. cerevisiae deletion strains, strain wtn01, active compounds read low",0.871 (active)
same,normalized growth,"S. cerevisiae strains, strain wild type, active compounds read low",0.949 (inactive)

# — PubChem BioAssay AID1159580 (chemical genetic matrix, 2015)
